# Measurements as given in PubChem BioAssay (Tox21).
# A number with no mark means an inactive call. Calls come from the whole dose curve. Records with an inconclusive call do not appear.
# Assay: G protein-coupled receptor (GPCR) small molecule agonists, calcium flux assay: HEK293 wild type cell line counter screen (AID 1920065)
# Details: HEK293 WT calcium flux, fluorescence, agonist mode; series mostly up to 57.6 µM; activation: at the top concentration
# In short: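 Agonist mode; 18 h seeding at 37 C, 1 h dye load at 37 C; compounds pinned from DMSO, ATP as positive control; kinetic fluorescence 480/540 nm, 3 min, 1 s reads; 15 concentrations, triplicate.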
# % is set by controls: 0 for no effect and ±100 for the full control effect.
row,SMILES,activation
1,CCOC=C(C(=O)OCC)C(=O)OCC,0.0458%
2,CCC(=O)OCc1ccccc1,-0.0095%
3,O=C1CC[C@H](C(=O)N2CCCCC2)N1,-0.309% [at 26.5 µM]
4,C=C1CC/C=C(\C)CC[C@@H]2[C@@H]1CC2(C)C,0.194%
5,COc1cc(S(N)(=O)=O)cc(C(=O)O)c1OC,0.487% [at 26.5 µM]
6,C1COCCO1,0.499%
7,CC/C=C/CCO,-1.36%
8,CC(=O)N1CCN(c2ccc(O)cc2)CC1,0.174% [at 26.5 µM]
9,Cc1ncc(CO)c(CN)c1O,-0.527% [at 26.5 µM]
10,CC(C)(C)c1ccc(CCC=O)cc1,0.367%
11,CC1=C(O)C(=O)C(C)O1 (configuration not stated),-0.868%
12,CCOC(=O)[C@H](CCc1ccccc1)N[C@@H](C)C(=O)N1C(=O)N(C)C[C@H]1C(=O)O,-0.695% [at 26.5 µM]
13,CCCCCCCCCCCCCCCCCC(=O)OCC(CC)CCCC (configuration not stated),0.0964%
14,NC(=O)Cc1cccc2ccccc12,0.5%
15,Cc1cnccn1,-0.378%
16,O=Cc1ccc(Cl)cc1,-0.167%
17,CCCCCCCCCCC,-1.28%
18,CCCCOC(=O)CCS,-0.272%
19,COc1cc(C(=S)N2CCOCC2)cc(OC)c1OC,1.05% [at 26.5 µM]
20,CCCC(=O)Nc1ccc(O)c(C(C)=O)c1,0.27% [at 26.5 µM]

row,SMILES,activation
1,COc1cc2c(Nc3ccc(Br)cc3F)ncnc2cc1OCC1CCN(C)CC1,0.205% [at 26.5 µM]
2,CC(=O)c1ccc2c(c1)CCCC2,0.243%
3,c1cnc2cc3c(cc2n1)C1CNCC3C1,-1.31% [at 26.5 µM]
4,O=Cc1ccc([N+](=O)[O-])cc1,0.449%
5,CCC(=O)O[C@@H]1C[C@H]2CC[C@]1(C)C2(C)C,0.416%
6,CCNc1nc(N)nc(Cl)n1,-0.111%
7,CN(C)CCCNCCC#N,-0.385%
8,O=C1CCN(c2ccccc2)N1,0.237%
9,O=C(O)c1ccc(OCCN2CCCCC2)cc1,0.185% [at 26.5 µM]
10,C=CC(C)(O)CC/C=C(/C)CCC=C(C)C (configuration not stated),0.716%
11,Cc1cc(CCC(=O)OCCOCCOCCOC(=O)CCc2cc(C)c(O)c(C(C)(C)C)c2)cc(C(C)(C)C)c1O,0.834%
12,C1CCCC1,-0.0738%
13,NS(=O)(=O)c1ccccc1OC(F)(F)F,-0.218%
14,Clc1ccc2c(c1)Nc1ccccc1S2,-0.28% [at 26.5 µM]
15,CC(C)(O)C(=O)c1ccc(OCCO)cc1,0.966%
16,C[Si](C)(C)O[Si](C)(C)O[Si](C)(C)C,-0.463%
17,[Cl][Nd]([Cl])[Cl],-0.84%
18,O=C(Cn1ccnc1[N+](=O)[O-])NCc1ccccc1,0.934% [at 26.5 µM]
19,O=C(O)CC(=O)O,-0.44%

# Assay: p53 small molecule agonists, cell-based qHTS assay with human liver microsomes (AID 1963577);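 note: p53 response element beta-lactamase reporter cells with liver microsomes plus NADPH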
# Details: HCT-116 p53RE-bla with human liver microsomes, ratio, 16 h; series mostly up to 66 µM; activation: at the top concentration
# In short: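 Reporter activation was measured by LiveBLAzer fluorescence intensity in p53RE-bla cells, which had been exposed to compounds for 16 h at 37 C alongside 0.5 mg/mL human liver microsomes and 0.5 mg/mL NADPH (final concentrations).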
row,SMILES,activation
1,CCOC=C(C(=O)OCC)C(=O)OCC,2%
2,CCC(=O)OCc1ccccc1,-0.451%
3,O=C1CC[C@H](C(=O)N2CCCCC2)N1,-2.18% [at 30.3 µM]
4,C=C1CC/C=C(\C)CC[C@@H]2[C@@H]1CC2(C)C,-0.0877%
5,COc1cc(S(N)(=O)=O)cc(C(=O)O)c1OC,0.0558% [at 30.3 µM]
6,C1COCCO1,0.186%
7,CC/C=C/CCO,-1.84%
8,CC(=O)N1CCN(c2ccc(O)cc2)CC1,8.25% [at 30.3 µM]
9,Cc1ncc(CO)c(CN)c1O,-1.32% [at 30.3 µM]
10,CC(C)(C)c1ccc(CCC=O)cc1,-0.28%
11,CC1=C(O)C(=O)C(C)O1 (configuration not stated),7.58%
12,CCOC(=O)[C@H](CCc1ccccc1)N[C@@H](C)C(=O)N1C(=O)N(C)C[C@H]1C(=O)O,3.57% [at 30.3 µM]
13,CCCCCCCCCCCCCCCCCC(=O)OCC(CC)CCCC (configuration not stated),-0.364%
14,NC(=O)Cc1cccc2ccccc12,-0.518%
15,Cc1cnccn1,0.727%
16,O=Cc1ccc(Cl)cc1,2.46%
17,CCCCCCCCCCC,2.53%
18,CCCCOC(=O)CCS,1.13%
19,COc1cc(C(=S)N2CCOCC2)cc(OC)c1OC,9.57% [at 30.3 µM]
20,CCCC(=O)Nc1ccc(O)c(C(C)=O)c1,-1.96% [at 30.3 µM]

row,SMILES,activation
1,COc1cc2c(Nc3ccc(Br)cc3F)ncnc2cc1OCC1CCN(C)CC1,0.0942% [at 30.3 µM]
2,CC(=O)c1ccc2c(c1)CCCC2,0.545%
3,c1cnc2cc3c(cc2n1)C1CNCC3C1,-22.2% [at 30.3 µM]
4,O=Cc1ccc([N+](=O)[O-])cc1,7.74%
5,CCC(=O)O[C@@H]1C[C@H]2CC[C@]1(C)C2(C)C,-0.326%
6,CCNc1nc(N)nc(Cl)n1,-0.13%
7,CN(C)CCCNCCC#N,2.6%
8,O=C1CCN(c2ccccc2)N1,1.2%
9,O=C(O)c1ccc(OCCN2CCCCC2)cc1,-0.293% [at 30.3 µM]
10,C=CC(C)(O)CC/C=C(/C)CCC=C(C)C (configuration not stated),0.0303%
11,Cc1cc(CCC(=O)OCCOCCOCCOC(=O)CCc2cc(C)c(O)c(C(C)(C)C)c2)cc(C(C)(C)C)c1O,0.515%
12,C1CCCC1,1.95%
13,NS(=O)(=O)c1ccccc1OC(F)(F)F,-0.63%
14,Clc1ccc2c(c1)Nc1ccccc1S2,-0.584% [at 30.3 µM]
15,CC(C)(O)C(=O)c1ccc(OCCO)cc1,1.33%
16,C[Si](C)(C)O[Si](C)(C)O[Si](C)(C)C,-1.17%
17,[Cl][Nd]([Cl])[Cl],1.16%
18,O=C(Cn1ccnc1[N+](=O)[O-])NCc1ccccc1,10.2% [at 30.3 µM]
19,O=C(O)CC(=O)O,-0.0606%

# Assay: p53 small molecule agonists, cell-based qHTS assay with rat liver microsomes (AID 1963578)
# Details: HCT-116 p53RE-bla, beta-lactamase ratio, 16 h; series mostly up to 66 µM; activation: at the top concentration
# In short: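 Compound in DMSO added to p53RE-bla cells 5 h post-plating; rat microsomes/NADPH 0.5 mg/mL final; 16 h, 37 C; LiveBLAzer 2 h RT.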
row,SMILES,activation
1,CCOC=C(C(=O)OCC)C(=O)OCC,-0.504%
2,CCC(=O)OCc1ccccc1,-2.91%
3,O=C1CC[C@H](C(=O)N2CCCCC2)N1,-0.237% [at 30.3 µM]
4,C=C1CC/C=C(\C)CC[C@@H]2[C@@H]1CC2(C)C,-2.38%
5,COc1cc(S(N)(=O)=O)cc(C(=O)O)c1OC,-0.48% [at 30.3 µM]
6,C1COCCO1,1.23%
7,CC/C=C/CCO,-0.337%
8,CC(=O)N1CCN(c2ccc(O)cc2)CC1,1.81% [at 30.3 µM]
9,Cc1ncc(CO)c(CN)c1O,-0.156% [at 30.3 µM]
10,CC(C)(C)c1ccc(CCC=O)cc1,-1.77%
11,CC1=C(O)C(=O)C(C)O1 (configuration not stated),2.03%
12,CCOC(=O)[C@H](CCc1ccccc1)N[C@@H](C)C(=O)N1C(=O)N(C)C[C@H]1C(=O)O,0.638% [at 30.3 µM]
13,CCCCCCCCCCCCCCCCCC(=O)OCC(CC)CCCC (configuration not stated),0.0179%
14,NC(=O)Cc1cccc2ccccc12,-1.36%
15,Cc1cnccn1,-4.23%
16,O=Cc1ccc(Cl)cc1,1.26%
17,CCCCCCCCCCC,2.5%
18,CCCCOC(=O)CCS,0.13%
19,COc1cc(C(=S)N2CCOCC2)cc(OC)c1OC,3.16% [at 30.3 µM]
20,CCCC(=O)Nc1ccc(O)c(C(C)=O)c1,-3.48% [at 30.3 µM]

row,SMILES,activation
1,COc1cc2c(Nc3ccc(Br)cc3F)ncnc2cc1OCC1CCN(C)CC1,0.216% [at 30.3 µM]
2,CC(=O)c1ccc2c(c1)CCCC2,-4%
3,c1cnc2cc3c(cc2n1)C1CNCC3C1,-3.3% [at 30.3 µM]
4,O=Cc1ccc([N+](=O)[O-])cc1,0.187%
5,CCC(=O)O[C@@H]1C[C@H]2CC[C@]1(C)C2(C)C,0.659%
6,CCNc1nc(N)nc(Cl)n1,-0.243%
7,CN(C)CCCNCCC#N,0.306%
8,O=C1CCN(c2ccccc2)N1,1.46%
9,O=C(O)c1ccc(OCCN2CCCCC2)cc1,-1.44% [at 30.3 µM]
10,C=CC(C)(O)CC/C=C(/C)CCC=C(C)C (configuration not stated),-1.49%
11,Cc1cc(CCC(=O)OCCOCCOCCOC(=O)CCc2cc(C)c(O)c(C(C)(C)C)c2)cc(C(C)(C)C)c1O,0.15%
12,C1CCCC1,-0.483%
13,NS(=O)(=O)c1ccccc1OC(F)(F)F,0.472%
14,Clc1ccc2c(c1)Nc1ccccc1S2,0.621% [at 30.3 µM]
15,CC(C)(O)C(=O)c1ccc(OCCO)cc1,-0.428%
16,C[Si](C)(C)O[Si](C)(C)O[Si](C)(C)C,-1.16%
17,[Cl][Nd]([Cl])[Cl],0.884%
18,O=C(Cn1ccnc1[N+](=O)[O-])NCc1ccccc1,-1.05% [at 30.3 µM]
19,O=C(O)CC(=O)O,-1.67%
